Test results as given in PubChem BioAssay (Tox21).
Records with an inconclusive call do not appear. More than one record can exist for a structure, and the calls need not agree. Calls of active or inactive are those of the source. Calls follow the shape of the dose curve; as a rule, active = well fitted curve in the direction sought with a large enough effect in the repeat runs; inconclusive = weak or mixed curves; inactive = no such curve, though single readings can be large; an effect the other way counts as inactive or inconclusive.

How the values were obtained:
[1] = A CellTox Green Cytotoxicity Assay to monitor cytotoxicity in HEK293 cells - 40 hour (AID 1224871); also: nearly all actives have a fitted effect of over 45% in size; also: potency is read from the fitted curve at half-maximal effect
Procedure, shortened: (§1)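 Fluorescence intensity, read at 0, 8, 16, 24, 32 and 40 h of compound treatment, reflected dye binding to DNA of dead HEK293 cells; compounds (23 nL, DMSO) were added 5 h after plating cells with reagent.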

[2] = qHTS RealTime-Glo MT Cell Viability Assay in HEK293 cells - 16 hour (AID 1224872); also: nearly all actives have a fitted effect of over 50% in size; also: potency is read from the fitted curve at half-maximal effect
Procedure, shortened: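 HEK293 cells seeded with NanoLuc/prosubstrate reagent, rested 5 h at 37 C, then dosed and kept at 37 C up to 40 h. Nonlytic real-time luminescence from viable cells read at 0, 8, 16, 24, 32 and 40 h.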

[3] = qHTS RealTime-Glo MT Cell Viability Assay in HepG2 cells - 8 hour (AID 1224873); also: nearly all actives have a fitted effect of over 55% in size
Procedure, shortened: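 HepG2 cells mixed with RealTime-Glo MT reagents (NanoLuc plus cell-permeant prosubstrate) were seeded at 600 cells/well, incubated 5 h at 37 C/5% CO2, then pinned with compounds in DMSO; nonlytic luminescence tracked viability during 40 h treatment.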

[4] = qHTS RealTime-Glo MT Cell Viability Assay in HEK293 cells - 40 hour (AID 1224874); settings: RealTime-Glo luminescence; max response: stronger effect = lower value; also: nearly all actives have a fitted effect of over 50% in size
Procedure, shortened: (§2)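 Viable HEK293 cells reduce a cell-permeant prosubstrate; the product diffuses out and is consumed by NanoLuc in the medium to give light. Compounds went in after a 5 h incubation and plates were read over the treatment course.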

[5] = A CellTox Green Cytotoxicity Assay to monitor cytotoxicity in HEK293 cells - 24 hour (AID 1224875); also: series mostly up to about 77 µM; nearly all actives have a fitted effect of over 45% in size
Procedure, shortened: as §1

[6] = A CellTox Green Cytotoxicity Assay to monitor cytotoxicity in HepG2 cells - 16 hour (AID 1224876); also: nearly all actives have a fitted effect of over 45% in size
Procedure, shortened: (§3)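 Using 1536-well format, dye-containing HepG2 suspension was seeded, allowed 5 h at 37 C/5% CO2, dosed by pintool with compounds, positive and negative controls, and imaged for fluorescence across 40 h.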

[7] = A CellTox Green Cytotoxicity Assay to monitor cytotoxicity in HepG2 cells - 24 hour (AID 1224878); also: nearly all actives have a fitted effect of over 45% in size
Procedure, shortened: as §3

[8] = A CellTox Green Cytotoxicity Assay to monitor cytotoxicity in HepG2 cells - 40 hour (AID 1224879); also: nearly all actives have a fitted effect of over 40% in size
Procedure, shortened: as §3

[9] = qHTS RealTime-Glo MT Cell Viability Assay in HEK293 cells - 0 hour (AID 1224880)
Procedure, shortened: as §2

[10] = qHTS RealTime-Glo MT Cell Viability Assay in HepG2 cells - 32 hour (AID 1224877); also: nearly all actives have a fitted effect of over 55% in size
Procedure, shortened: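 HepG2 cells (600/well) were dispensed with RealTime-Glo reagents, incubated 5 h at 37 °C, then treated with compounds in DMSO for up to 40 h. Nonlytic NanoLuc luminescence reflecting viable cells was read at each stated time point.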
% is scaled to controls: 0 for no effect and ±100 for the full control effect.

CCCCS(=O)(=O)Cl
inactive: Potency [1] | Potency [2] | outcome [3] | max response [4] 6.29% | Potency [5] | Potency [6] | Potency [7] | Potency [8] | outcome [9]

CCCOc1nn(C(=O)NS(=O)(=O)c2ccccc2C(=O)OC)c(=O)n1C
inactive: Potency [1] | Potency [2] | outcome [3] | max response [4] 22.1% | Potency [5] | Potency [10] | Potency [7] | Potency [8] | outcome [9]

CCCC(C)C1(CC)C(=O)N=C(S)NC1=O (centres undefined)
inactive: Potency [1] | Potency [2] | outcome [3] | max response [4] 1.79% | Potency [5] | Potency [6] | Potency [7] | Potency [8] | outcome [9]

N[C@@H](Cc1ccc(Oc2cc(I)c(O)c(I)c2)c(I)c1)C(=O)O
inactive: Potency [1] | Potency [2] | outcome [3] | max response [4] 5.88% | Potency [5] | Potency [6] | Potency [7] | Potency [8] | outcome [9]

OP(O)c1ccccc1
inactive: Potency [1] | Potency [2] | outcome [3] | max response [4] 9.39% | Potency [5] | Potency [6] | Potency [7] | Potency [8] | outcome [9]

CCCC[N+](=O)[O-]
inactive: Potency [1] | Potency [2] | outcome [3] | max response [4] 1.79% | Potency [5] | Potency [6] | Potency [7] | Potency [8] | outcome [9]

CN1C(=O)COc2c(C(=O)NC3CN4CCC3CC4)cc(Cl)cc21 (centres undefined)
inactive: Potency [1] | Potency [2] | outcome [3] | max response [4] 3.5% | Potency [5] | Potency [10] | Potency [7] | Potency [8] | outcome [9]

O=C1CCCCC1Cl (centres undefined)
inactive: Potency [1] | Potency [2] | outcome [3] | max response [4] 11.3% | Potency [5] | Potency [10] | Potency [7] | Potency [8] | outcome [9]

C=C1C[C@@H]2[C@H](CC[C@]3(C)C(=O)CC[C@@H]23)[C@@]2(C)C=CC(=O)C=C12
inactive: Potency [1] | Potency [2] | outcome [3] | max response [4] 0.138% | Potency [5] | Potency [10] | Potency [7] | Potency [8] | outcome [9]

Clc1nc(Cl)nc(Nc2ccccc2Cl)n1
inactive: Potency [1] | Potency [2] | outcome [3] | max response [4] 11.5% | Potency [5] | Potency [10] | Potency [7] | Potency [8] | outcome [9]

CN(C)CCc1c[nH]c2cccc(OP(=O)(O)O)c12
inactive: Potency [1] | Potency [2] | max response [4] -0.389% | Potency [5] | Potency [6] | Potency [7]

S=C=S
inactive: Potency [1] | Potency [2] | outcome [3] | max response [4] 6.94% | Potency [5] | Potency [7] | Potency [8]

CC(C)(C)NC[C@H](O)c1ccc(O)cc1Cl
inactive: Potency [1] | Potency [2] | max response [4] 4.05% | Potency [5] | Potency [6] | Potency [10] | Potency [7] | Potency [8]

ClC1=C(Cl)C2(Cl)C(CBr)CC1(Cl)C2(Cl)Cl (centres undefined)
inactive: outcome [3] | max response [4] -5.43% | Potency [6] | Potency [10] | Potency [7] | Potency [8] | outcome [9]
54.9 µM (active) and inactive: Potency [1]
43.6 µM (active) and inactive: Potency [2]

Cc1cccc2sc3nncn3c12
inactive: Potency [1] | Potency [2] | outcome [3] | max response [4] 22% | Potency [5] | Potency [10] | Potency [8] | outcome [9]

BrCc1ccc(Br)cc1
inactive: Potency [1] | Potency [2] | max response [4] 4.4% | Potency [5] | Potency [6] | Potency [10] | Potency [7] | Potency [8] | outcome [9]

O=C(Cl)C(Cl)Cl
inactive: Potency [1] | Potency [2] | max response [4] 1.34% | Potency [5] | Potency [6] | Potency [10] | Potency [7] | Potency [8]

CN(C)CCN(C)C
inactive: Potency [1] | Potency [2] | outcome [3] | max response [4] 7.83% | Potency [5] | Potency [10] | Potency [7] | Potency [8] | outcome [9]

CCN(CCO)CCO
inactive: Potency [1] | Potency [2] | max response [4] 4.13% | Potency [5] | Potency [6] | Potency [10] | Potency [7] | Potency [8] | outcome [9]

O=C(Cl)c1ccccc1
inactive: Potency [1] | Potency [2] | outcome [3] | max response [4] -3.78% | Potency [5] | Potency [10] | Potency [7] | Potency [8] | outcome [9]

CC(C)[C@]12CC(=O)[C@H](C)[C@H]1C2
inactive: Potency [1] | Potency [2] | max response [4] -4.49% | Potency [5] | Potency [6] | Potency [10] | Potency [7] | Potency [8]

O=P(O)(O)c1ccccc1
inactive: Potency [1] | Potency [2] | max response [4] 9.41% | Potency [5] | Potency [6] | Potency [10] | Potency [7] | Potency [8] | outcome [9]

NC(=O)CS(=O)C(c1ccccc1)c1ccccc1 (centres undefined)
inactive: Potency [1] | Potency [2] | outcome [3] | max response [4] -4.1% | Potency [5] | Potency [7] | Potency [8] | outcome [9]

CC[C@H](O)C(C[C@H](C)N(C)C)(c1ccccc1)c1ccccc1
inactive: Potency [1] | Potency [2] | outcome [3] | Potency [5] | Potency [6] | Potency [10] | Potency [7] | Potency [8] | outcome [9]

NNCc1ccccc1
inactive: Potency [1] | Potency [2] | outcome [3] | Potency [5] | Potency [6] | Potency [10] | Potency [7] | Potency [8]
